{"source": "PubChem BioAssay (NCATS)", "note": "Results filed as inconclusive are left out. A call without a number means that no potency is given here. Calls of active or inactive are those of the source. The call rests on the fitted dose curve; in most records, active means well fitted inhibition curve with a large enough effect; inconclusive means small, poorly fitted or top-dose-only effect, or effect the other way; inactive means flat fitted curve, though single readings scatter. Potency means the concentration at half of the fitted maximal effect."}
{"target": "ATP-dependent 6-phosphofructokinase (Trypanosoma brucei brucei) (UniProt O15648)", "sequence (O15648 whole entry, looked up)": "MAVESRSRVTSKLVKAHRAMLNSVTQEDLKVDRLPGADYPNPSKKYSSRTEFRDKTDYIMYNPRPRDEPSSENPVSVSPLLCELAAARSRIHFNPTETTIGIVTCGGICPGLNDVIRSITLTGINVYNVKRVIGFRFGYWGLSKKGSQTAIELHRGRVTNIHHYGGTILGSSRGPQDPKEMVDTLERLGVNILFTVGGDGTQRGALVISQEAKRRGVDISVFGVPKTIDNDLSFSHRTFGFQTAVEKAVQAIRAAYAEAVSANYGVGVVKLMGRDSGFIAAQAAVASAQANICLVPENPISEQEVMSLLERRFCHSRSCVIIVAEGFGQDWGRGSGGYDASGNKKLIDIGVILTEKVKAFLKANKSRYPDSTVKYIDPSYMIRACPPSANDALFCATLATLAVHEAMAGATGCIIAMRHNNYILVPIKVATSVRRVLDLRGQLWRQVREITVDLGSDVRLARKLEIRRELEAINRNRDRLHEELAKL", "test": "qHTS Assay to Find Inhibitors of T. brucei phosphofructokinase: hit validation (AID 492961)", "settings": "T. brucei PFK, ADP-Glo luminescence; series mostly up to 51.4 µM", "how_it_was_run": "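Percent activity derived from corrected luminescence, normalized between 0x and 1x enzyme controls, then fitted to concentration-response curves. Conditions: 1.25 nM PFK, 0.1 mM ATP, 0.5 mM F6P, 45 min RT.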"}
{"smiles": "OCc1ccccn1", "Potency": "inactive"}
{"smiles": "CC1=C(C(=O)O)N2C(=O)[C@@H](NC(=O)[C@H](N)c3ccccc3)[C@H]2SC1", "Potency": "inactive"}
{"smiles": "N/C(=N\\N=C\\c1ccc(Cl)cc1)N/N=C/c1ccc(Cl)cc1", "Potency": "inactive"}
{"smiles": "CNCCc1ccccn1", "Potency": "inactive"}
{"smiles": "CCCCc1cc2ccccc2c(OCCN(C)C)n1", "Potency": "inactive"}
{"smiles": "CNCCCCOc1ccccc1Cc1ccccc1", "Potency": "inactive"}
{"smiles": "N=C(N)N1CCc2ccccc2C1", "Potency": "inactive"}
{"smiles": "COc1cc(C(=O)NCc2ccc(OCCN(C)C)cc2)cc(OC)c1OC", "Potency": "inactive"}
{"smiles": "O=C(Nc1cccc(C2=NCCN2)c1)Nc1cccc(C2=NCCN2)c1", "Potency": "inactive"}
{"smiles": "O=C(O)c1ccc(S(=O)(=O)N(Cl)Cl)cc1", "Potency": "inactive"}
{"smiles": "O=c1[nH]c(=O)n([C@H]2C[C@H](O)[C@@H](CO)O2)cc1F", "Potency": "inactive"}
{"smiles": "Nc1nc(N)c(-c2ccccc2)s1", "Potency": "inactive"}
{"smiles": "CC(C)Nc1cccnc1N1CCN(C(=O)c2cc3cc(NS(C)(=O)=O)ccc3[nH]2)CC1", "Potency": "inactive"}
{"smiles": "Oc1ccccc1C=NCc1ccccc1", "Potency": "inactive"}
{"smiles": "OCCOCCN1CCN(C2=Nc3ccccc3Sc3ccccc32)CC1", "Potency": "inactive"}
{"smiles": "CC(=O)NC(=O)c1ccccc1O", "Potency": "inactive"}
{"smiles": "CCCCC(CC)COC(=O)/C=C/c1ccc(OC)cc1", "note": "(configuration not stated)", "Potency": "inactive"}
{"smiles": "NCCNC(=O)c1ccc(Cl)cn1", "Potency": "inactive"}
{"smiles": "O=C(c1ccc(F)cc1)C1CCN(CCn2c(=S)[nH]c3ccccc3c2=O)CC1", "Potency": "inactive"}
{"smiles": "CC(C)NCC(O)c1ccc2ccccc2c1", "note": "(configuration not stated)", "Potency": "inactive"}
{"smiles": "COc1ccc(/C=N/NC(=O)c2ccncc2)cc1OC", "Potency": "inactive"}
{"smiles": "CC1CCc2c(N3CCC(O)CC3)c(F)cc3c(=O)c(C(=O)O)cn1c23", "note": "(configuration not stated)", "Potency": "inactive"}
{"smiles": "Nc1ccc(S(=O)(=O)NCc2ccccc2)cc1", "Potency": "inactive"}
{"smiles": "CN1CCc2cccc3c2[C@H]1Cc1ccc(O)c(O)c1-3", "Potency": "12.6 µM (active)"}
{"smiles": "Cc1c[nH]c2ccccc12", "Potency": "inactive"}
{"smiles": "NCc1ccccc1Sc1ccccc1CO", "Potency": "inactive"}
{"smiles": "CN1CCC[C@@H]1CCO[C@](C)(c1ccccc1)c1ccc(Cl)cc1", "Potency": "inactive"}
{"smiles": "CCOC(=O)Nc1ccc2c(c1)N(C(=O)CCN1CCOCC1)c1ccccc1S2", "Potency": "inactive"}
{"smiles": "Oc1ccc(Cl)cc1Cc1cc(Cl)ccc1O", "Potency": "inactive"}
{"smiles": "O=C1C(=O)c2ccccc2C(O)=C1C1CCC(c2ccc(Cl)cc2)CC1", "note": "(configuration not stated)", "Potency": "inactive"}
{"smiles": "O=C(Nc1ncc([N+](=O)[O-])s1)c1cccs1", "Potency": "inactive"}
{"smiles": "CCc1oc2ccccc2c1C(=O)c1cc(I)c(O)c(I)c1", "Potency": "inactive"}
{"smiles": "O=[N+]([O-])c1cccc(S(=O)(=O)NCCNS(=O)(=O)c2cccc([N+](=O)[O-])c2)c1", "Potency": "inactive"}
{"smiles": "Cc1cc(NS(=O)(=O)c2ccc(N)cc2)nc(C)n1", "Potency": "inactive"}
{"smiles": "NC(N)=NN=C(/C=C/c1ccc([N+](=O)[O-])o1)/C=C/c1ccc([N+](=O)[O-])o1", "Potency": "inactive"}
{"smiles": "O=C1C(O)=C(O)C(=O)C(O)=C1O", "Potency": "inactive"}
{"smiles": "Cl/C(=C\\n1cncn1)c1ccc(Cl)cc1Cl", "Potency": "inactive"}
